High-throughput results from PubChem.
LDHA inh: blocks human lactate dehydrogenase A; purified LDHA, NADH/diaphorase-resazurin fluorescence; stronger effect = lower value; actives 0.15% (n = 480,000); AID 1347041; P00338; activity change, % (values are at about 110 or 230 µM); in the data active = activity change below about -30%;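 note: plate controls were DMSO wells for no effect and wells without enzyme for full effect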
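Human LDH5 (2 nM) was incubated with 0.06 mM NADH and 0.2 mM pyruvate for 5 min at room temperature in Tris pH 7.4. Remaining NADH was coupled through diaphorase/resazurin, and resorufin fluorescence was read at 0 and 20 min.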
Akt phos inh: blocks phosphorylation of Akt; Neuro2A IGF-stimulated pAkt S473 HTRF, 20 min; stronger effect = lower value; activity change, % for hits at 50 µM; actives 0.32% (n = 360,000); in the data active = activity change below about -80%; note: % is set by controls: 0 for no effect and ±100 for the full control effect
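Single-point screen (50 µM final compound) in Neuro2A cells stimulated 20 min with 6 nM IGF at 37 deg C. After lysis, Ser473-phosphorylated Akt read by HTRF (ex 330 nm, em 615/665 nm) as the 665/615 ratio.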
D3 ag: agonists of human D3 dopamine receptor | actives 0.58% (n = 410,000) | max activation, % | D3R DiscoveRx beta-arrestin cells, luminescence, 90 min; in the data active = max activation above about 30%; note: 0% is about no effect
Target sequence (P35462 whole entry, looked up): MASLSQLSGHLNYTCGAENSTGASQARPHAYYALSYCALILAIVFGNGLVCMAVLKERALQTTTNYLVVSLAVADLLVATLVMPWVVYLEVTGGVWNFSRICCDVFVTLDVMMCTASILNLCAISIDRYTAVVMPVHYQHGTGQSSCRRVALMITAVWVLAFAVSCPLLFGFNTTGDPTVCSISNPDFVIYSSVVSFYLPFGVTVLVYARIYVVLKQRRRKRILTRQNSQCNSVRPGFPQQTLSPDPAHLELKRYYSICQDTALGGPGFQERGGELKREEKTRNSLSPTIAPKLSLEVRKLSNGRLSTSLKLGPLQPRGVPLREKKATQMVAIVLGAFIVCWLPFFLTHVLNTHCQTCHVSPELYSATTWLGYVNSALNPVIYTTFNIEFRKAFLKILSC
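Agonist-mode cell screen: cells plated at 1500/well and incubated overnight at 37 °C, then exposed to library compounds for 90 min at 37 °C. Detection reagent was added for 30–60 min at room temperature, and luminescence was read.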
PI4K2A block: PI4K2A (human) kinase inhibition; actives 0.13% (n = 420,000); activity change, negative = inhibition, % at 76.9 µM; Q9BTU6; purified PI4K2A, ADP-Glo luminescence, 1 h; stronger effect = lower value; in the data active = activity change below about -50%;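 note: -100% = wells without enzyme as full effect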
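In this quantitative HTS, ADP production by PI4K2A was quantified luminescently after 1 h at ambient temperature; 100 microM adenosine served as plate-quality control.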
RGS4 inhibitor: human RGS4 inhibition; Potency, µM (highest dose often 114 µM), without a hit: at the highest dose activity change, negative = inhibition, most hits filed as inhibitors; actives 0.039% (n = 390,000); P49798; Transcreener GDP fluorescence polarization, RGS4-accelerated GTP hydrolysis; AID 504845; active = well fitted inhibition curve with a large enough effect; note: potency is the fitted concentration of half-maximal effect; % is set by controls: 0 for no effect and ±100 for the full control effect; nearly all actives have a fitted effect of over 75% in size
Target sequence (P49798 whole entry, looked up): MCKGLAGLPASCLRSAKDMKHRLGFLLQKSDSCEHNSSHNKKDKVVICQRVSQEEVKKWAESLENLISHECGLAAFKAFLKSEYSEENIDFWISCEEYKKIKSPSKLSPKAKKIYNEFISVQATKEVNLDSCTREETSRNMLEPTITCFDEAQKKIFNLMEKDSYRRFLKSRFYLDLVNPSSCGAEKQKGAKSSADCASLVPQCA
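MLSMR compounds (23 nl, pin-transferred) preincubated 10 min at room temperature with a 500nM (2x) first reagent, then RGS4 at 900nM (2x) plus Transcreener GDP mix added; fluorescence polarization (620/688 nm) read before and after 90 min at 30 °C.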
D3 antag: D3 dopamine receptor (human) antagonism | P35462 | D3R cells, DiscoveRx beta-arrestin luminescence, antagonist mode; stronger effect = lower value | max response, negative = inhibition, % | actives 2.5% (n = 360,000); in the data active = max response below about -50%; note: % is set by controls: 0 for no effect and ±100 for the full control effect
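Cells plated overnight at 1500 cells/well, then exposed to library compounds with dopamine controls for 90 minutes at 37 degrees C. DiscoveRx reagent added for 30–60 minutes at room temperature; luminescence read, quantitative HTS format.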
Numbers without * were called inactive; i = inactive; ? = inconclusive; . = no result shown; ! = repeats disagree; [ ] = another dose, or the depositor's remark. Compounds with a hit are over-represented: about 2.8% of the library has one in this group of screens.

SMILES	LDHA inh	Akt phos inh	D3 ag	PI4K2A block	RGS4 inhibitor	D3 antag
COc1cc(NC(=O)OCc2ccccc2)c2ncccc2c1	6	i	34*	0	21%	16
C/C(NCCc1ccc(O)cc1)=C1/CCOC1=O	-3	i	45*	-6	.	6
CC(=O)NNC(=S)Nc1ccc(Br)cc1Cl	4	.	.	.	.	.
O=[N+]([O-])c1ccc(O)c(/C=N/Nc2ccccn2)c1	-3	i	-12	-5	19%	-70*
ClCc1coc(-c2ccc(Cl)cc2)n1	-7	.	.	.	.	.
CCc1cc2c(=O)c(Oc3ccccc3)c(C(F)(F)F)oc2cc1OC(=O)c1ccccc1Cl	10	.	.	.	.	.
Cc1ccc2oc(-c3ccccc3)c(C(=O)O)c(=O)c2c1	0	i	-2	4	-1%	-53*
Cc1nccn1Cc1cccc2ccccc12	-7	i	5	2	26%	17
CCCN(CCC)CCCOC(=O)c1ccc(Cl)cc1Cl	-8	i	-30	8	-11%	-69*
COc1ccc(C(CNC(=O)c2ccc(OC)c(S(=O)(=O)N3CCCC3)c2)N2CCCC2)cc1 (stereo not drawn)	2	i	-23	3	18%	-83*
CC(C)(C)OC(=O)N1CCC(NC(=O)c2nc[nH]c2C(=O)NC2CCN(C(=O)OC(C)(C)C)CC2)CC1	0	i	7	-2	8%	13
O=c1c(O)c(-c2ccc(O)cc2O)oc2cc(O)cc(O)c12	8	.	.	-67*	?	.
c1ccc(OCCCCN2CCCCC2)cc1	-9	i	-7	2	-1%	?
CC(C)CC(NC(=O)OCc1ccccc1)C(=O)NC(C)C(=O)O (stereo not drawn)	8	.	.	.	.	.
Cc1ccc(OCCC(=O)OCC(=O)NCCNC(=O)COC(=O)CCOc2ccc(C)cc2)cc1	-10	i	3	-3	.	-61*
CSc1ccc(NC(=O)C(C)N2CCN(C)CC2)cc1 (stereo not drawn)	-35*	i	-5	6	-2%	1
CN(C)C(CNC(=O)c1ccc(Cl)c(S(=O)(=O)N2CCCCCC2)c1)c1ccccc1 (stereo not drawn)	-2	i	-25	-10	14%	-81*
CCCCCCCCCCCCN1[C@@H](CC(=O)OC)c2cc(F)cc(F)c2S1(=O)=O	0	i	31*	1	4%	8
Cc1ccc(Nc2nc(N)nc(CN3CCN(Cc4ccc5c(c4)OCO5)CC3)n2)cc1Cl	-1	i	-8	1	-36%	?
CCN1CCCC1CNC(=O)c1ccccc1Cl (stereo not drawn)	1	i	-24	-2	-51%	-25
C=C(C)C1CC=C(C)/C(=N/NC(=S)Nc2ccc(C)cc2)C1 (stereo not drawn)	5	.	.	.	.	.
COc1ccccc1N1CCN(Cc2ccco2)CC1	-18	i	-9	2	3%	-76*
O=C1C(Cc2ccccc2)Nc2ncnc(N3CCc4ccccc4C3)c2N1Cc1ccccc1 (stereo not drawn)	-1	i	26	-5	-8%	-18
COc1c(C)cc(S(=O)(=O)NCc2ccco2)c(C)c1C	-6	i	31*	-1	-3%	4
CCC(C)Nc1ccc(NC(C)CC)cc1 (stereo not drawn)	5	i	0	-16	-45%	-51*
SMILES	LDHA inh	Akt phos inh	D3 ag	PI4K2A block	RGS4 inhibitor	D3 antag
CC(C)Cc1nc2oc3c(NCC(C)O)ncnc3c2c2c1CCC2 (stereo not drawn)	10	.	.	.	.	.
O=C(NC1CCCC1)C(c1ccncc1)N(C(=O)Cc1cccs1)c1ccc(F)cc1 (stereo not drawn)	-1	i	38*	-2	-22%	11
Cc1nc(S(=O)(=O)N2CCN(C3c4ccccc4-c4ccccc43)CC2)cn1C	-7	i	-2	6	12%	20
CCOc1ccc(C(=O)NCCN2CCCC2)cc1	2	i	-10	-5	-32%	-58*
CCc1nc2c(OCc3ccc(Cl)cc3)cccn2c1N(C)C(=O)c1ccco1	-1	i	-16	0	.	-51*
CCc1ccc(NC(=O)Nc2c(NC3CCCCC3)c3ccccc3oc2=O)cc1	0	.	.	.	.	.
O=C1C(Cl)=C(N2CCN(c3ccccc3[N+](=O)[O-])CC2)C(=O)c2ccccc21	23	i	-16	?	?	-60*
Cc1cc(-n2cccn2)ccc1CN1CCN(C2CCCC2)C(CCO)C1 (stereo not drawn)	-2	i	-22	1	-10%	-70*
CCCCCCSc1cc(-c2nc3ccc(C)cn3c2NCCCC)ccc1OC	4	i	71*	-4	-5%	132
CCC1CCc2c(sc(NC(=O)c3cccnc3)c2C(N)=O)C1 (stereo not drawn)	-8	i	2	-1	-4%	9
CCOc1cccc(-c2cc(C(=O)OC)c3ccccc3n2)c1	12	.	.	.	.	.
CC(C)(C)c1ccc(OCC(=O)OCC(=O)Nc2sccc2C(N)=O)cc1	1	.	.	.	.	.
O=C(COCC(=O)N1CCN(c2ccccc2)CC1)NCc1ccccc1	5	.	.	.	.	.
C=CCn1c(-c2cc(OC)cc(OC)c2)n[nH]c1=S	0	i	-1	-5	-29%	-59*
Cc1ccccc1S(=O)(=O)Cc1ccc(C(=O)NCCCN2CCN(C)CC2)o1	-3	i	0	-1	3%	5
COc1ccc(-c2nnn(CC(=O)N3CCOCC3)n2)cc1	-9	i	5	1	10%	-60*
CC(C)(C)c1ccccc1OCCOCCSc1ncccn1	3	i	-3	1	17%	4
O=C(CSc1nnc(Nc2ccccc2F)s1)NCc1ccco1	-1	i	-14	-10	-6%	-59*
